Assay [1] deals with Cytochrome P450 3A4 (Homo sapiens) (UniProt P08684). Put plainly: qHTS Assay for Inhibitors and Substrates of Cytochrome P450 3A4 (AID 884). Note: nearly all actives have a fitted effect of over 50% in size. Note: potency is the fitted concentration of half-maximal effect. The settings on record: recombinant CYP3A4, Luciferin-PPXE luminescence; series mostly up to 57.1 µM. The method, boiled down:
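20 nM human CYP3A4 with 25 uM Luciferin-PPXE (at KM) in 200 mM KPO4, preincubated 10 min with compound; NADPH regeneration started a 60 min RT reaction. Luciferin detected by luminescence, normalized to 57 uM ketoconazole as full inhibition.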

Assay [2] in a line: Confirmation and Secondary Assay for Modulators of Hemoglobin Beta Chain Splicing at IVS2 654 locus (AID 910).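 Note: HeLa cells stably carrying EGFP split by mutant beta-globin IVS2-654 intron; per-well total GFP intensity by laser scanning cytometry after 2-day treatment.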 The settings on record: HeLa EGFP-654 splicing reporter, GFP fluorescence, 48 h; series mostly up to 46.1 µM. The method, boiled down:
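Readout: per-well total peak green fluorescence (488 nm ex, 500–520 nm em) from objects 5–250 µm, reflecting correct splicing of an EGFP-654 reporter. Compounds were applied for 2 days at 37 °C to overnight-plated HeLa EGFP-654 cells; controls were DMSO and 500 nM IVS2-654 PNA.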

Assay [3] is described as follows: Confirmation and Secondary Assay for Modulators of Hemoglobin Beta Chain Splicing at IVS2 705 locus (AID 930). The settings on record: HeLa EGFP-705 splicing reporter, GFP fluorescence, 48 h; series mostly up to 46.1 µM. In short, it runs like this: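 HeLa cells stably carrying EGFP interrupted by mutant beta-globin IVS2-705 intron (CMV-driven) were seeded at 500 cells/well, treated next day with compound for 2 days at 37C; corrected splicing restores EGFP, read as total peak GFP intensity per well.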

In assay [4] the target is Ubiquitin carboxyl-terminal hydrolase 1 (Homo sapiens) (UniProt O94782). Briefly: Inhibitors of USP1/UAF1: Pilot qHTS (AID 504865). Note: nearly all actives have a fitted effect of over 35% in size. Note: potency is the fitted concentration of half-maximal effect. The settings on record: purified USP1/UAF1, Ub-rhodamine cleavage fluorescence; series mostly up to 114 µM. In short, it runs like this:
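1nM USP1/UAF1 + cpd, 15 min RT; start w/ Ub-Rho 150nM final; kinetic FL 480/540 nm, 6 reads q60 s. Buffer 50mM HEPES pH 7.8, 0.5mM EDTA, 1mM TCEP, 0.01% Tween-20, 0.1 mg/ml BSA.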
(In general: In qHTS, concentration-response curves come from the screen itself.)

Structures are written as SMILES. Results filed as inconclusive are left out. Entries that show only a call come without a potency. Active and inactive are the calls of the source. Calls come from the whole dose curve; as a rule, active = well fitted curve in the direction sought with a large enough effect; inconclusive = small, poorly fitted or top-dose-only effect, or another doubt; inactive = no such curve, though single readings can be large; an effect the other way counts as inactive or inconclusive.

Chain of Cytochrome P450 3A4 (Homo sapiens) (P08684 whole entry, looked up): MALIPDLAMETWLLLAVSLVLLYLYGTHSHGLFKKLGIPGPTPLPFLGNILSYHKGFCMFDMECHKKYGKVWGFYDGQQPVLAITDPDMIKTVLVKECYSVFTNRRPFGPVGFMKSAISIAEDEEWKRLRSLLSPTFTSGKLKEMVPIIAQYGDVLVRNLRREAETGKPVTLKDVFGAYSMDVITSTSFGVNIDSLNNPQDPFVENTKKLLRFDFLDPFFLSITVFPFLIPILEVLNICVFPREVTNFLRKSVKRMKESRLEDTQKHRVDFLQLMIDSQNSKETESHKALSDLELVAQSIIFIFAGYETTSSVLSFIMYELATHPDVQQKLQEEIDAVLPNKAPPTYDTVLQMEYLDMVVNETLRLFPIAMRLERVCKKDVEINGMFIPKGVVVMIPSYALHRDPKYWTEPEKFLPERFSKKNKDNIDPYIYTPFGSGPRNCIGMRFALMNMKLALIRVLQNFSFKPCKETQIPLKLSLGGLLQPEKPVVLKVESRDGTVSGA
Chain of Ubiquitin carboxyl-terminal hydrolase 1 (Homo sapiens) (O94782 whole entry, looked up): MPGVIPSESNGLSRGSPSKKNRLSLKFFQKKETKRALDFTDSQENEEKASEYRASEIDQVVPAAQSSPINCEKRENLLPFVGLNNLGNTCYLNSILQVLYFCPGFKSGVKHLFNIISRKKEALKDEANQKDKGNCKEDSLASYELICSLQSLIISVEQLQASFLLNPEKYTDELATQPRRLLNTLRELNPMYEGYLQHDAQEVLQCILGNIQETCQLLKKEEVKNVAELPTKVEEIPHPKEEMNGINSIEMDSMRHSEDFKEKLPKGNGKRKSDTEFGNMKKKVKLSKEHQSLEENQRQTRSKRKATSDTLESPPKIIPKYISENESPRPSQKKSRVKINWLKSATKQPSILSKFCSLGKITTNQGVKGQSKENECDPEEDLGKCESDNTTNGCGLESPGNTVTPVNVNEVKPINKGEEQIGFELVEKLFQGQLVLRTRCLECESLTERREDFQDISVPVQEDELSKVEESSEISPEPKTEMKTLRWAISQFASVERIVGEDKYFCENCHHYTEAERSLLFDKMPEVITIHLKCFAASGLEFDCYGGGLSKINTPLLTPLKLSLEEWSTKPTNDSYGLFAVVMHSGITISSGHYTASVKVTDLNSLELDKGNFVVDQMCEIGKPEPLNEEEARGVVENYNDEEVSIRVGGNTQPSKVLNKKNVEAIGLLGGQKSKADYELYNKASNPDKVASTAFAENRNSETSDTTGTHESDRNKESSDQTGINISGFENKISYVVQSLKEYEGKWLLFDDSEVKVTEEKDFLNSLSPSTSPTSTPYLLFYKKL

With `Cc1cc(O)c(C)c(O)c1C(=O)O`, the Potency result in assay [1] and in assay [4] was “inactive” throughout. Further, the outcome in assay [2] and in assay [3] was inactive.

As to `COc1ccc2c(=O)ccoc2c1`, the Potency result in assay [1] and in assay [4] was “inactive” each time. Also, the compound was called inactive in assay [2] and in assay [3].

Consider `O=c1c(-c2ccc(O)cc2)coc2c(C3OC(CO)C(O)C(O)C3O)c(O)ccc12` (centres undefined), for which the Potency entry in assay [1] and in assay [4] was “inactive” throughout. Moreover, the result in assay [3] was inactive.

On to `CC(CCC(=O)O)C1CCC2C3C(=O)CC4CC(=O)CC[C@@]4(C)C3CC(=O)[C@]12C` (some centres undefined), for which the Potency entry in assay [1] and in assay [4] was “inactive” throughout. Further, the call in assay [2] and in assay [3] was inactive.

Turning to `CC(=O)OC1CC(OC(C)=O)[C@]2(C)C(CC(OC(C)=O)[C@@]3(C)C4=CC(=O)OC(c5ccoc5)[C@]4(C)CCC32)C1(C)C` (some centres undefined), the Potency in assay [1] is 10 µM (active). Besides, the call in assay [2] and in assay [3] was inactive. Also, the Potency result in assay [4] was “inactive”.

Turning to `CC(=O)OC1CC[C@@]2(C)C3CC[C@@]4(C)C(CC5O[C@@]6(CCC(C)CO6)C(C)C54)C3CC[C@@H]2C1` (some centres undefined), the Potency result in assay [1] and in assay [4] was “inactive” in each case. Also, the call in assay [2] and in assay [3] was inactive.

As to `CC1/C=C/C=C/C=C/C=C/C=C/C=C/C=C/C(OC2OC(C)C(O)C(N)C2O)CC2O[C@@](O)(CC(O)CC(O)C(O)CCC(O)CC(O)CC(=O)OC(C)[C@H](C)C1O)CC(O)C2C(=O)O` (some centres undefined), the Potency entry in assay [1] is “inactive”. In addition, the outcome in assay [2] and in assay [3] was inactive. Also, in assay [4], the Potency is 56.2 µM (active).

In the case of `Cn1c(=O)[nH]c(=O)c2[nH]cnc21`, the Potency entry in assay [1] and in assay [4] was “inactive” in each case. In assay [3], the compound was classed as inactive.

On to `COc1cc(OC)c2c(=O)c(-c3ccccc3)coc2c1`, for which the Potency in assay [1] is 15.8 µM (active). In addition, the outcome in assay [2] and in assay [3] was inactive. For the same compound, the Potency entry in assay [4] is “inactive”.

As to `CC(=O)OC1CC2C(C)(C)C(=O)CC[C@]2(C)C2CC[C@]3(C)C(=CC(=O)OC3c3ccoc3)[C@]12C` (some centres undefined), the Potency in assay [1] is 6.31 µM (active). For the same compound, the outcome in assay [2] and in assay [3] was inactive. The Potency result in assay [4] was “inactive”.

For the compound `CC1(C)CC[C@]2(C(=O)O)CC[C@@]3(C)C(=CCC4[C@@]5(C)CCC(O)C(C)(C)C5CC[C@@]43C)C2C1` (some centres undefined), the Potency entry in assay [1] and in assay [4] was “inactive” throughout. Moreover, the compound was classed as inactive in assay [2] and in assay [3].

As to `CCC(=O)O[C@H]1C(O[C@@H]2C(C)[C@H](O[C@H]3C[C@@](C)(OC)C(O)C(C)O3)C(C)C(=O)OC(CC)[C@@](C)(O)C(O)[C@H](C)C(=O)C(C)C[C@]2(C)O)OC(C)CC1N(C)C` (some centres undefined), the Potency in assay [1] is 0.631 µM (active); in assay [4] it was 20 µM (active). The result in assay [2] and in assay [3] was inactive.

With `O=C(O)c1cc2ccccc2[nH]1`, the Potency result in assay [1] and in assay [4] was “inactive” in each case. Besides, the result in assay [2] and in assay [3] was inactive.

As to `COc1ccc(-c2cc(=O)c3c(OC(C)=O)cc(OC(C)=O)cc3o2)cc1`, the Potency in assay [1] is 25.1 µM (active). Besides, the outcome in assay [2] and in assay [3] was inactive. Moreover, the Potency result in assay [4] is “inactive”.

Regarding `O=C1OC(C(O)CO)C(O)=C1O` (centres undefined), the Potency result in assay [1] and in assay [4] was “inactive” each time. The outcome in assay [2] and in assay [3] was inactive.

Turning to `O=C(O)C(S)[C@@H](S)C(=O)O` (some centres undefined), the Potency entry in assay [1] and in assay [4] was “inactive” in each case. The outcome in assay [2] and in assay [3] was inactive.

Regarding `O[N+]1=CC=CCC1=S.On1ccccc1=S.[Zn]`, the Potency entry in assay [1] and in assay [4] was “inactive” each time. For the same compound, the call in assay [2] and in assay [3] was inactive.

As for `C[N+]1(C)C2CCC1CC(OC(=O)C(O)c1ccccc1)C2` (centres undefined), the Potency result in assay [1] and in assay [4] was “inactive” each time. Besides, the result in assay [2] and in assay [3] was inactive.

With `O=C1C=CC2=C3c4cc(O)c(O)cc4C[C@]3(O)COC2=C1`, the Potency result in assay [1] and in assay [4] was “inactive” throughout. Further, the compound was called inactive in assay [2] and in assay [3].

`CC1c2cccc(O)c2C(O)=C2C(=O)[C@]3(O)C(O)=C(C(N)=O)C(=O)C(N(C)C)C3C(O)C21` (some centres undefined): the Potency result in assay [1] and in assay [4] was “inactive” each time. The outcome in assay [2] and in assay [3] was inactive.

In the case of `CC(=O)OC(C)(C)C1Cc2cc3ccc(=O)oc3cc2O1` (centres undefined), the Potency result in assay [1] and in assay [4] was “inactive” throughout. For the same compound, the compound was classed as inactive in assay [2] and in assay [3].

In the case of `C=C1CCC2C(CC2(C)C)C(=O)CCC1O` (centres undefined), the Potency in assay [1] is 2 µM (active). In assay [3], the result was inactive. In addition, the Potency entry in assay [4] is “inactive”.

In the case of `COC(=O)C1OC(=O)C2OC23[C@]2(C)C(OC(C)=O)CC4C(C)(C)C(=O)CC[C@]4(C)C2CC[C@@]13C` (some centres undefined), the Potency result in assay [1] and in assay [4] was “inactive” throughout. The compound was classed as inactive in assay [2] and in assay [3].

Take `COc1cc(C(C)=O)cc(OC)c1O`: the Potency result in assay [1] and in assay [4] was “inactive” throughout. In addition, the call in assay [2] and in assay [3] was inactive.

Regarding `COC(=O)CC1C(C)(C)C(=O)C2CC3C4=CC(=O)OC(c5ccoc5)[C@]4(C)CCC3[C@@]1(C)C2=O` (some centres undefined), the Potency in assay [1] was 7.94 µM (active). Moreover, the compound was called inactive in assay [2] and in assay [3]. Moreover, the Potency entry in assay [4] is “inactive”.

For the compound `COc1ccc2cc1Oc1ccc(cc1)CC1c3cc(c(OC)cc3CCN1C)Oc1c(OC)c(OC)cc3c1C(C2)N(C)CC3` (centres undefined), the Potency result in assay [1] and in assay [4] was “inactive” each time. Also, the compound was classed as inactive in assay [2] and in assay [3].

On to `CN(N=O)C(=O)N[C@H]1C(O)C(O)C(CO)O[C@@H]1O` (some centres undefined), for which the Potency entry in assay [1] and in assay [4] was “inactive” each time. In addition, the result in assay [2] and in assay [3] was inactive.

In the case of `COc1ccc2c(=O)c(-c3ccccc3)coc2c1`, the Potency result in assay [4] was “inactive”.

As for `CC1(C)C=Cc2c(cc3occ(-c4ccc5c(c4)OCO5)c(=O)c3c2O)O1`, the Potency in assay [1] is 25.1 µM (active). Further, the compound was classed as inactive in assay [3]. In addition, the Potency result in assay [4] was “inactive”.

Turning to `OCC(O)C(O)C(O)C(O)C(O)CO` (centres undefined), the Potency result in assay [1] and in assay [4] was “inactive” throughout. The compound was classed as inactive in assay [2] and in assay [3].

Turning to `Nc1nc(=O)n(C2OC(CO)C(O)C2O)cc1Cl` (centres undefined), the Potency entry in assay [1] and in assay [4] was “inactive” throughout. Besides, the compound was called inactive in assay [2] and in assay [3].

For `COc1c2ccoc2c(OC)c2oc(=O)ccc12`, in assay [1], the Potency is 2 µM (active). Moreover, the compound was called inactive in assay [2] and in assay [3]. The Potency entry in assay [4] is “inactive”.

As for `O=c1[nH]cnc2c1ncn2C1CC(O)C(CO)O1` (centres undefined), the Potency result in assay [1] and in assay [4] was “inactive” each time. In assay [3], the call was inactive.

On to `CO[C@@]1(NC(=O)Cc2cccs2)C(=O)N2C(C(=O)O)=C(COC(N)=O)CSC21` (some centres undefined), for which the Potency result in assay [1] and in assay [4] was “inactive” each time. The call in assay [2] and in assay [3] was inactive.

For `CCC1OC(=O)C(C)[C@@H](O[C@H]2C[C@@](C)(OC)C(O)C(C)O2)C(C)[C@@H](O[C@@H]2OC(C)CC(N(C)C)C2O)[C@@](C)(O)CC(C)C2NC(COCCOC)O[C@H](C2C)[C@@]1(C)O` (some centres undefined), the Potency entry in assay [1] and in assay [4] was “inactive” throughout. Moreover, the call in assay [2] and in assay [3] was inactive.

Turning to `COc1c2ccoc2cc2oc(C)cc(=O)c12`, the Potency in assay [1] was 3.16 µM (active). In addition, the compound was classed as inactive in assay [3]. Further, the Potency result in assay [4] was “inactive”.

`COc1cc2ccc(=O)oc2c(OC)c1OC`: the Potency entry in assay [1] and in assay [4] was “inactive” throughout. Further, the result in assay [2] and in assay [3] was inactive.

For the compound `NC(Cc1cnc[nH]1)C(=O)Nc1ccc2ccccc2c1` (centres undefined), the Potency in assay [1] is 2.51 µM (active). The result in assay [2] and in assay [3] was inactive. In addition, the Potency entry in assay [4] is “inactive”.

In the case of `CSCCC(N)C(=O)NC(CC(C)C)C(=O)NC(Cc1ccccc1)C(=O)O` (centres undefined), the Potency entry in assay [1] and in assay [4] was “inactive” each time. The result in assay [2] and in assay [3] was inactive.

Regarding `OC[C@H]1O[C@@H](n2cnc3c(NCc4ccccc4)ncnc32)[C@H](O)[C@@H]1O`, the Potency result in assay [1] and in assay [4] was “inactive” in each case.
